Source: PubChem BioAssay (National Center for Advancing Translational Sciences (NCATS))
An excerpt weighted towards active compounds, which were near 12% of everything screened.
HP1b binding inh: HTS for Inhibitors of HP1-beta Chromodomain Interactions with Methylated Histone Tails; Chromobox protein homolog 1 (Homo sapiens), P83916; AlphaScreen HP1-beta / biotin-H3K9me3 peptide binding; Potency, µM (top dose mostly 114 µM), for the others: at the highest dose activity change, negative = inhibition, usual class: inhibitors; 0.56% of 390,000 active; further: nearly all actives have a fitted effect of over 70% in size
Target sequence (P83916 whole entry, looked up): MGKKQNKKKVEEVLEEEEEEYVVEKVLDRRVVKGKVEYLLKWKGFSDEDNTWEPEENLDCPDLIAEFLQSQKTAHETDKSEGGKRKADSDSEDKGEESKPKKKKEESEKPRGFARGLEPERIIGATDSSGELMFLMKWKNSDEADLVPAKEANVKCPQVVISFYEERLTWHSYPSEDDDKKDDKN
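HP1-beta protein (50 nM final) preincubated 30 min at room temperature with biotinylated H3(1-18)K9me3 peptide (50 nM) in PBS pH 7.4, 0.01% Tween-20, then compound added for 30 min. AlphaScreen streptavidin donor/nickel chelate acceptor beads (10 ug/mL final), 30 min dark, luminescence read.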
G9a block: qHTS Assay for Inhibitors of Histone Lysine Methyltransferase G9a | Histone-lysine N-methyltransferase EHMT2 (Homo sapiens), Q96KQ7 | G9a H3K9 monomethylation, AlphaScreen, 2 h | 8.8% of 350,000 active | Potency, µM (doses to about 102 µM), for inactives: at the top dose activity, negative = inhibition, most hits filed as inhibitors; further: on the % scale 0 is the no-effect control and ±100 the full control effect; nearly all actives have a fitted effect of over 75% in size
Target sequence (Q96KQ7 913-1193 limits assumed): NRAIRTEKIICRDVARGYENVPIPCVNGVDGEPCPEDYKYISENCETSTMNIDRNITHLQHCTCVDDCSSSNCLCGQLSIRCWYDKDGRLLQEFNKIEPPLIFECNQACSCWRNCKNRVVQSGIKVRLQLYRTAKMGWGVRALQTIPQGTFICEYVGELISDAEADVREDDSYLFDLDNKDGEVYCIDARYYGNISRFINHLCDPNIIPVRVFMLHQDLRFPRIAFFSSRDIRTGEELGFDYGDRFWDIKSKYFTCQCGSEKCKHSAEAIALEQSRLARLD
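Using a bead-based AlphaScreen, monomethylated H3K9 product from 2 h room-temperature reactions (G9a 20 nM, peptide 500 nM, SAM 20 uM) was detected with 0.5 ug/mL rabbit anti-H3K9me1 antibody.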
BAZ2B block: qHTS Assay for Inhibitors of BAZ2B; AlphaScreen BAZ2B-H3K14Ac peptide displacement; Bromodomain adjacent to zinc finger domain protein 2B (Homo sapiens), Q9UIF8; Potency, µM (titrated, usually from 114 µM), for the others: top-dose activity change, negative = inhibition, usual class: inhibitors; 4.4% of 360,000 active; further: on the % scale 0 is the no-effect control and ±100 the full control effect; nearly all actives have a fitted effect of over 60% in size
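Protein-peptide AlphaScreen: BAZ2B 50 nM, b-H3K14Ac 50 nM, 1x PBS pH 7.4 + 0.01% Tween-20. Preincubation 30 min RT; cpd 30 min RT (top 110 uM); beads 20 min RT, light-protected.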
JMJD2A Tudor: qHTS Assay for Inhibitors of JMJD2A-Tudor Domain | AlphaScreen JMJD2A-Tudor / H3K4me3 peptide binding | Potency, µM (series often up to 114 µM), inactives show top-dose activity change, negative = inhibition, hits mostly inhibitors | 4.4% of 390,000 active; further: on the % scale 0 is the no-effect control and ±100 the full control effect; nearly all actives have a fitted effect of over 50% in size
Sfp PPTase inh: qHTS Assay for Inhibitors of Bacillus subtilis Sfp phosphopantetheinyl transferase (PPTase); 4'-phosphopantetheinyl transferase ffp (Bacillus subtilis), Q9F4F7; Biochemical Sfp PPTase activity, qHTS; Potency, µM, without a hit: largest response in the series, negative = inhibition, most hits filed as inhibitors; 3.5% of 310,000 active; AID 1490, 2009;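 further: the enzyme is Sfp with the accession as filed and its product quenches rhodamine fluorescence; 0% = enzyme reaction without inhibitor and -100% = no enzyme wells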
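Compounds were incubated with enzyme (final 15 nM) for 15 min at room temperature before substrate addition started the reaction. Fluorescence at 525 nm excitation, 598 nm emission was recorded immediately and after 30 minutes.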
L3MBTL1 inh: qHTS Assay for the Inhibitors of L3MBTL1; Potency, µM (top dose mostly 57.1 µM), inactives show at the top dose activity, negative = inhibition, hits mostly inhibitors; Lethal(3)malignant brain tumor-like protein 1 (Homo sapiens), Q9Y468; AID 485360, 2010; AlphaScreen L3MBTL1–H3K9me1 peptide binding; 0.66% of 230,000 active; further: on the % scale 0 is the no-effect control and ±100 the full control effect; nearly all actives have a fitted effect of over 60% in size
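First, the protein-peptide complex forms for 30 min at room temperature (L3MBTL1 50 nM, biotinylated H3K9me1 peptide 75 nM). Next, compounds are pin-transferred and incubated 30 min. Finally, AlphaScreen beads are added and read after 30 min.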
* marks the source's active call; other numbers are inactive results; u = inconclusive; x = not tested or not shown; [ ] = dose if it differs, or a comment. The call rests on the fitted dose curve; in most records, active means well fitted curve in the direction sought with a large enough effect; inconclusive means small, poorly fitted or top-dose-only effect, or another doubt; inactive means no such curve, though single readings can be large; an effect the other way counts as inactive or inconclusive. Potency means the concentration at half of the fitted maximal effect.

SMILES	HP1b binding inh	G9a block	BAZ2B block	JMJD2A Tudor	Sfp PPTase inh	L3MBTL1 inh
CCN(CC)CCN(Cc1cc2cc(C)ccc2[nH]c1=O)C(=S)NCc1ccco1	-15.5%	-33.3%[59 µM]	-36.2%	u	56.2µM*	-8.6%
COC(=O)c1cc(-c2cccs2)nn1-c1ccccc1	50.4%	1.8%	0.9%	-9.0%	12.5%	x
Cc1ccc(Cn2c(C(=O)O)c(CNCc3ccc(OC(C)C)cc3)c3ccc(C)cc32)cc1	12.2%	u	-34.9%	u	x	x
CCCCCn1c(=N)c(S(=O)(=O)c2ccccc2)cc2c(=O)n3cccc(C)c3nc21	30.5%	6.1%[59 µM]	5.4%	3.8%	x	x
C=CCn1c(Cc2nc3ccccc3[nH]2)n[nH]c1=S	6.4%	2µM*	u	8.91µM*	-2.8%	-1.7%
O=[N+]([O-])c1cc(C(F)(F)F)ccc1NCCc1c[nH]c2ccc(O)cc12	u	u	39.8µM*	22.4µM*	10.7%	-22.7%
C=CCn1c(N)c(C(=O)NC2CCCCC2)sc1=S	-9.4%	-40.1%[59 µM]	-3.2%	-31.1%	15.8µM*	6.2%[11.4 µM]
COc1ccc(CN2CCCC(C(=O)N3CCCCC3)C2)cc1OC (centres undefined)	9.2%	2.82µM*	70.8µM*	20µM*	-1.1%	x
CCOC(=O)[C@]1(C(NC(=O)OC)c2ccco2)CCCC1=O (some centres undefined)	x	x	x	x	10.8%	x
COC(=O)C[C@H]1c2ccccc2C2=C(C[C@@H](C)[C@H]3C(=O)NC(=O)[C@@H]23)N1C(=O)OC	x	x	x	x	-7.2%	x
CCCCCCCCCCCCCCCCCC(=O)OCC(C)O (centres undefined)	x	25.1µM*	x	x	-10.6%	x
CCCCC(OC(=O)CNC(=O)c1ccccc1)C(=O)Nc1cc(C(F)(F)F)ccc1Cl (centres undefined)	x	x	x	-11.6%	x	x
CC1=NN(c2ccccc2)C(=O)C1C(=O)c1cc([N+](=O)[O-])cc([N+](=O)[O-])c1 (centres undefined)	29.9%	11.2µM*	u	-21.8%	13.7%	x
CCCn1c(=O)n(-c2ccccc2Cl)c(=O)c2sc3ccccc3c21	47.3%	5.2%[59 µM]	-9.0%	-8.6%	x	x
O=C(CNCCC1=CCCCC1)Nc1ccccc1N1CCCCC1	u	1.78µM*	50.1µM*	5.62µM*	u	16.1%
Cc1nc2ccn(Cc3ccco3)c(=O)c2cc1C(=O)Nc1ccc(F)cc1	22.5%	-0.1%[59 µM]	-16.2%	-11.7%	x	x
Nc1nc(-c2cccs2)cs1	11.1%	79.4µM*	-37.9%	-24.4%	-11.5%	-0.7%
